SMN2 splice enh = SMN2 splice variant enhancement; HEK293 SMN2-luciferase splicing reporter, luminescence, 30-36 h; Potency, µM (highest dose often 46.1 µM), for inactives: top-dose activity change, positive = activation, actives largely listed as activators; actives 2.8% (n = 210,000); further: % of control where 0% means no effect; nearly all actives have a fitted effect of over 55% in size
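qHTS luciferase splicing reporter: luminescence rises when SMN2 exon 7 is included in transfected HEK293 cells. Compound exposure lasted 30-36 h at 37C, with 4.5 mM final sodium butyrate as control, followed by a ONE-Glo read.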
ELG1 genotoxic = induces genotoxicity in HEK293T cells with luciferase-tagged ELG1; actives 1.3% (n = 330,000); AID 504466; HEK293T ELG1-luciferase reporter, luminescence, 16 h; Potency, µM (top dose mostly 46 µM), without a hit: at the highest dose activity change, positive = activation, most hits filed as activators; further: % of control where 0% means no effect; nearly all actives have a fitted effect of over 60% in size
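Step 1: seed 2,000 HEK293T ELG1-luciferase cells per well. Step 2: add compound or DMSO, incubate 16 hr at 37 °C. Step 3: ONE-Glo, 30 min at room temperature, read luminescence.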
FLuc counter = inhibits or activates purified firefly luciferase, miR-21 counter-screen; purified FLuc, Km substrates, luminescence inhibition; Potency, µM (titrated, usually from 57.5 µM), without a hit: at the highest dose activity change, negative = inhibition, actives largely listed as inhibitors; actives 6.9% (n = 360,000); AID 588342;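 further: plate controls were vehicle for no effect and reference inhibitor for full effect; nearly all actives have a fitted effect of over 55% in size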
Target sequence (P08659 whole entry, looked up): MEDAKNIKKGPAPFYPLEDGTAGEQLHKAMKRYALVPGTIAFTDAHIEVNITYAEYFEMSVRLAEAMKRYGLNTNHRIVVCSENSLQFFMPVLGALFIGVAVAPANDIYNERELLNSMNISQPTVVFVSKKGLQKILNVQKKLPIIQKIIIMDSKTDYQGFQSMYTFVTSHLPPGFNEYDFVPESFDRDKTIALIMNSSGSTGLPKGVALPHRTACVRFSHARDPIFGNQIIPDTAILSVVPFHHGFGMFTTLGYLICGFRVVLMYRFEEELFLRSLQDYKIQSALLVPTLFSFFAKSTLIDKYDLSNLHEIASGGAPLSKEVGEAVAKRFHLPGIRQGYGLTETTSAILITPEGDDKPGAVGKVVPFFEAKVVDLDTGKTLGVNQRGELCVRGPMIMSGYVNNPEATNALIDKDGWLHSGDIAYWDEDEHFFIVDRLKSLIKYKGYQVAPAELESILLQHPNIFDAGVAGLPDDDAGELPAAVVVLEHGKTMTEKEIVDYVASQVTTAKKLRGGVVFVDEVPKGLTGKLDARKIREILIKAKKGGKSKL
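Purified P. pyralis luciferase (10nM final) with 10uM D-luciferin and 10uM ATP (Km levels) in 50mM Tris acetate pH 7.5, 10mM Mg acetate, 0.01% Tween-20, 0.05% BSA; qHTS 6-point titration, ~60 µM downward; luminescence read.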
NPC1 promoter act = NPC1 promoter activation; Huh7 NPC1 promoter luciferase reporter, 24 h; Potency, µM (series often up to 9.22 µM), for inactives: at the top dose activation, most hits filed as activators; actives 2.4% (n = 320,000); AID 485313; further: % of control where 0% means no effect; nearly all actives have a fitted effect of over 60% in size
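In 1536-well qHTS, Huh7 cells harboring an NPC1 promoter–luciferase construct received compound for 24 h; activation was quantified by luminescence following luciferase reagent addition.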
Rab9 prom act = activators of Rab9 promoter | Huh7 Rab9 promoter-luciferase reporter, luminescence, 24 h | Potency, µM (doses to about 9.22 µM), for inactives: at the highest dose activation, negative = inhibition, actives largely listed as activators | actives 2.8% (n = 320,000) | AID 485297; further: % of control where 0% means no effect; nearly all actives have a fitted effect of over 60% in size
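Measured in stably transfected Huh7 cells bearing a Rab9 promoter–luciferase construct: 24 h compound treatment at 37 °C, followed by luminescence detection.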
Luc counter = counter-screen: inhibitors of Kinase-Glo firefly luciferase; Q27757; Kinase-Glo luciferase, ATP luminescence, 8 min; Potency, µM (titrated, usually from 38.3 µM), for inactives: top-dose activity change, negative = inhibition, hits mostly inhibitors; actives 0.28% (n = 200,000); AID 1379; further: on the % scale 0 is the no-effect control and ±100 the full control effect; nearly all actives have a fitted effect of over 60% in size
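Light output from Kinase-Glo luciferase with luciferin and 10 uM ATP in 50 mM imidazole pH 7.2, KCl, MgCl2, Tween 20, BSA; compound pin-delivered, 8-min ambient incubation, then luminescence read.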
* marks the source's active call; other numbers are inactive results; ? = inconclusive; . = no result given; [ ] = another dose, or the depositor's remark. A selection: hits, their analogues and other compounds. The true share with any hit is near 7.5%. The call rests on the fitted dose curve; in most records, active means well fitted curve in the direction sought with a large enough effect; inconclusive means small, poorly fitted or top-dose-only effect, or another doubt; inactive means no such curve, though single readings can be large; an effect the other way counts as inactive or inconclusive. Potency means the concentration at half of the fitted maximal effect.

SMILES	SMN2 splice enh	ELG1 genotoxic	FLuc counter	NPC1 promoter act	Rab9 prom act	Luc counter
C/C(=C\CO)CCO	7.1%	.	.	.	.	0.6%
CCCC1(CCC)NC(=O)N(CC(=O)N2CCc3ccccc32)C1=O	.	-0.4%	.	.	.	.
CC1C(=O)NN=C1C(=O)N/N=C\c1ccc(O)cc1O (stereo not drawn)	-2.6%	-5.6%	16.9µM*	-3.1%	-3.8%	-24.6%
COc1ccc(Cl)cc1NC(=O)CSc1nnc(C2CC2)n1N	.	0.7%	18.0%	-0.3%	8.7%	.
Cc1ccc(C(=O)/C=C2/NC(=O)CS2)cc1	20µM*	16.6%	6.75µM*	24.6%	?	-3.1%
CCCCOC(=O)NC(NCC(O)c1ccccc1)(C(F)(F)F)C(F)(F)F (stereo not drawn)	-10.8%	-10.9%	1.2%	-4.1%	1.4%	6.5%
O=[N+]([O-])c1ccccc1OCCCN1CCOCC1	-4.5%	1.4%	-7.9%	-4.1%	-11.9%	-0.8%
O=c1ccc(-c2ccccc2)nn1Cc1ccc(F)cc1Cl	-3.9%	0.0%	-1.6%	2.3%	-6.8%	.
Cc1ccc(SCc2nc3ccccc3n2CC(=O)Nc2ccccc2)cc1	5.7%	-0.5%	15.1µM*	-3.1%	3.9%	-7.6%
O=[N+]([O-])c1ccccc1CNCCCCCO	.	3.3%	-0.1%	-1.8%	-2.3%	.
O=C(Nc1c2c(nn1-c1ccc(F)cc1)CS(=O)(=O)C2)c1ccc2c(c1)OCO2	.	-0.3%	-0.6%	2.1%	2.6%	.
CSc1ccc(CN2CCN(C(=O)CC(C)C)CC2)cc1	.	-4.4%	0.6%	2.2%	1.3%	.
Cc1cccc(NC(=O)N2CCC3(CC2)Oc2ccccc2C(=O)N3Cc2ccccc2F)c1C	-2.7%	.	0.7%	.	.	.
Cc1ccc(/C=C/C(=O)N2CCc3ccccc3C2)cc1	0.7%	?	10.7µM*	24.3%	23.7%	14.6%
O=C(c1ccccc1)c1cccc(C(=O)c2ccccc2)c1	.	-4.5%	-14.1%	5.4%	2.0%	.
CCCOC(=O)Nc1ccc(S(=O)(=O)Nc2ncccn2)cc1	.	2.5%	-1.3%	-1.6%	-1.9%	.
O=C(O)CSc1nc(-c2ccc(Cl)cc2)nc2c1oc1ccccc12	12.2%	-2.6%	?	-1.7%	0.1%	0.2%
CCOC(=O)c1sc(NC(=O)c2ccc(S(=O)(=O)N(C)C)cc2)nc1C	?	4.0%	-17.2%	-15.2%	-12.4%	-0.3%
CC(C)(C)C(=O)/C=c1\[nH]c(=O)/c(=C\c2ccc(F)cc2)s1	-15.9%	-21.2%	23.9µM*	0.3%	-4.1%	-2.6%
Cc1cc(C)nc(N/N=C/c2cccc(Cl)c2)n1	?	13.2%	?	10.4%	26.6%	-2.0%
Cc1ccc2c(c1)N=C(c1ccc(Cl)cc1)CO2	22.4µM*	?	1.69µM*	3.55µM*	2.51µM*	?
CC(C)c1ccc(/C=N/NC(=O)C2CCCC2)cc1	.	5.8µM*	12µM*	2µM*	2.51µM*	.
COc1ccc(/C=C2\SC(=S)N(CC(=O)NCCO)C2=O)cc1	-12.6%	14.0%	9.53µM*	-2.6%	3.4%	0.0%
CCN(CC)c1ccc(-c2nnc(SCC(=O)N(CCOC)c3c(N)n(CC(C)C)c(=O)[nH]c3=O)o2)cc1	.	0.1%	6.75µM*	-2.6%	-1.4%	.
O=C(N/N=C/c1c[nH]c2ccccc12)c1cccc(Cl)c1	.	13.9%	21.3µM*	?	?	.
SMILES	SMN2 splice enh	ELG1 genotoxic	FLuc counter	NPC1 promoter act	Rab9 prom act	Luc counter
Nc1nonc1-c1noc(COc2ccccc2Cl)n1	11.2µM*	5.17µM*	4.78µM*	1.41µM*	1.12µM*	9.0%
FC(F)(F)c1ccc(-c2noc(-c3ccccc3Br)n2)cc1	.	.	10.7µM*	.	.	.
Cc1ccc(C)c(OCc2cc(C(=O)N3CCN(C(=O)c4ccco4)CC3)no2)c1	.	?	19µM*	3.16µM*	4.47µM*	.
O=C1OC(c2ccccc2)=C/C1=C/c1cccs1	6.5%	1.6%	0.675µM*	3.0%	3.3%	-7.2%
CCOC(=O)c1ccc2nc(C)c3c(c2c1)OC(C)C3 (stereo not drawn)	-11.5%	9.7%	2.8%	-2.6%	1.3%	-3.1%
c1ccc(Cc2nnc3sc(-c4ccncc4)nn23)cc1	-4.0%	-5.8%	-2.2%	0.8%	-3.6%	2.1%
CCc1nnc(NC(=O)c2ccc(OC)cc2OC)s1	2µM*	?	2.13µM*	0.447µM*	0.447µM*	-2.7%
COc1ccc(-n2c(C)cc(/C=C3\C(=N)N4N=C(CC(=O)N5CCOCC5)SC4=NC3=O)c2C)c(OC)c1	.	5.0%	?	-2.2%	-10.0%	.
CC(Cn1cncn1)C(=O)N1CCN(S(=O)(=O)c2ccc(Cl)cc2)CC1 (stereo not drawn)	.	0.1%	-1.2%	-0.1%	1.9%	.
O=C(CCCC1=NS(=O)(=O)c2ccccc2N1)Nc1ccccc1	.	0.2%	-0.8%	-3.6%	-2.4%	.
N/C(=N\N=C/c1ccc(F)cc1)N/N=C\c1ccc(F)cc1	.	5.1%	6.01µM*	-0.6%	-2.8%	.
Cc1ccc(S(=O)(=O)N2CCC3(CC2)OCCO3)s1	.	1.0%	-0.2%	-6.5%	-0.2%	.
C=CCC(C)(O)c1ccccc1 (stereo not drawn)	-2.4%	.	.	.	.	-2.2%
CCN(CC)CCCNC(=O)c1cc(Cl)c(NC(=O)C2=C(C)OCCS2)cc1OC	.	2.6%	1.2%	2.6%	3.9%	.
C=CCOc1ccc(C2c3c(oc4ccccc4c3=O)C(=O)N2CCCN2CCOCC2)cc1 (stereo not drawn)	4.2%	6.5%	4.0%	-3.0%	0.4%	-0.1%
Cc1cc(NC(=O)CCN2C(=O)/C(=C/c3ccccc3Cl)SC2=S)no1	-6.6%	7.6%	4.2%	-2.4%	-2.5%	1.0%
CC(C)(C)SC(=O)C[C@@H]1NS(=O)(=O)OC2CCCCC21 (stereo partly drawn)	.	4.4%	0.6%	-5.2%	0.3%	.
N#C/C(=N\Nc1ccc(Cl)c(Cl)c1)C(=O)C1CC1	.	7.7%	26.9µM*	?	?	.
Cc1ccc(CNc2ccc3c(c2)nc(C)n3C)cc1	.	2.06µM*	4.26µM*	0.562µM*	0.631µM*	.
Cc1ccc(NC(=O)/C=C/c2cccc([N+](=O)[O-])c2)nc1	11.1%	16.1%	-0.8%	1.1%	19.2%	5.0%
CC(C)(C)C(=O)OCc1cn(-c2ccc(Cl)cc2)nn1	0.4%	?	15.1µM*	?	10.8%	-4.1%
COc1ccc(COC(=O)c2cccc(S(=O)(=O)N3CCN(C(C)=O)CC3)c2)cc1	.	-1.1%	9.9%	-6.4%	-7.9%	.
O=C(O)c1cncc(C#CCC2CCCCC2)c1	.	0.7%	?	?	2.82µM*	.
O=C1c2sc3nc4n(c(=O)c3c2CCC1Br)CCCCC4 (stereo not drawn)	-4.3%	?	19µM*	29.1%	?	-5.6%
CCN(CC)CCN(Cc1cc2cc(C)c(C)cc2[nH]c1=O)C(=S)NCc1ccco1	.	-0.5%	23.9µM*	0.0%	-4.1%	-4.0%
CC1(Cn2ccnn2)[C@H](C(=O)O)N2C(=O)C[C@H]2S1(=O)=O (stereo partly drawn)	.	.	.	.	.	0.8%[39.9 µM]

Screening data as filed in PubChem BioAssay.
